From PubChem BioAssay
Some of the results follow. The source made the active and inactive calls.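 How the source made its calls, unless noted: active means inhibition above the mean over all tested compounds plus 3 SD, which no compound reached; inactive means the rest.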

How the values were obtained:
[1] = reduced OD of T4-infected AddAB+ E. coli – absorbance, E. coli V3065, T4 phage, triplicate, AddAB inhibitor project, confirmation (AID 488942;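 active means mean inhibition above a set limit taken from the earlier primary screen, cut at about 13% in these data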;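 further: higher means less bacterial growth since AddAB block lets phage replicate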); details: E. coli V3065 expressing H. pylori AddAB, at 11.9 µM, stronger effect = higher value, T4 phage with gene 2 nonsense mutations
[2] = reduced OD of phage-infected RecBCD+ V66 E. coli – absorbance, mutant T4 phage, counter-screen for AddAB inhibitor project (AID 488955;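 active means mean inhibition above the mean of solvent-only control wells plus 3 SD, cut at about 4% in these data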;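 further: optical density read after an 18 h incubation at 37 °C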); details: OD growth, at 11.9 µM, stronger effect = higher value
[3] = bacterial growth inhibitors – absorbance, counter-screen for AddAB inhibitor project, confirmation (AID 488956; in the data active means inhibition above about 25%); details: bacterial viability, absorbance (AddAB counterscreen); at 11.9 µM; stronger effect = higher value
[4] = reduced OD of V66 E. coli with T4 gene 2 phage – absorbance, RecBCD inhibitor project, confirmation (AID 651982;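 active means mean inhibition over triplicates exceeding the hit threshold derived in the original primary screen, cut at about 11% in these data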); details: E. coli V66 + T4 2- phage, growth OD; at 11.9 µM; stronger effect = higher value
[5] = bacterial growth inhibition – absorbance, high throughput, counter-screen for RecBCD inhibitor project (AID 651983; in the data active means inhibition above about 20%;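 further: E. coli strain V66 grown with compound alone and no phage infection; 0% = bacteria with DMSO vehicle only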); details: E. coli viability, absorbance (OD) growth; at 11.9 µM; stronger effect = higher value
[6] = reduced optical density, T4-challenged addAB+ bacteria – absorbance, E. coli V3065, T4 phage, counter-screen for RecBCD inhibitor project, confirmation (AID 651984;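 active means mean inhibition above the solvent-only control wells' mean plus 3 SD, cut at about 22% in these data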;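 further: higher means less bacterial growth from phage killing when AddAB is blocked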); details: E. coli expressing H. pylori AddAB + T4 phage, OD growth; at 11.9 µM; stronger effect = higher value; gene 2 mutant T4, recBCD-deleted host
[7] = system: HIV-1 integrase (multimerization); test: stimulation of HIV-1 integrase oligomerization – biochemical, TR-FRET, counter-screen for LEDGF/p75 integration inhibitor project (AID 1053131; in the data active means activation above about 8.9%); details: TR-FRET HIV-1 integrase multimerization, at 7.7 µM, stronger effect = higher value
[8] = compounds disturbing TR-FRET signal readout – biochemical, HIV-1 IN multimerization, artefact control for LEDGF/p75-dependent integration inhibitor project, confirmation (AID 1053135); details: TR-FRET optical interference counterscreen, at 7.7 µM, stronger effect = higher value;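 further: 0% = integrase with antibodies and DMSO and 100% = antibodies without integrase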
[9] = system: HIV-1 integrase / human LEDGF/p75 complex; test: blockers of LEDGF/p75-dependent integrase activity – biochemical, TR-FRET, confirmation (AID 1053136; in the data active means inhibition above about 14%); details: TR-FRET LEDGF/p75-dependent HIV-1 integration, at 3.7 µM, stronger effect = higher value
[10] = biological target: Serine protease HTRA1 (Homo sapiens) (UniProt Q92743); test: confirming inhibition of human HTRA1 – biochemical, fluorescence polarization, confirmation (AID 540248;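 active means mean inhibition over three repeats above a set limit taken from the earlier primary screen, cut at about 37% in these data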;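 further: 0% = HTRA1 with DMSO and 100% = wells lacking HTRA1; inhibitors block probe binding so polarization drops and inhibition rises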); details: recombinant HTRA1, FP-rhodamine activity-based probe, at 5.96 µM, stronger effect = higher value
[11] = biological target: (Lyso)-N-acylphosphatidylethanolamine lipase (Mus musculus) (UniProt Q8VD66); test: mouse ABHD4 hydrolase blockers, triplicate – biochemical, fluorescence polarization, confirmation (AID 720658;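 active means mean inhibition across replicates above the hit cutoff set in the primary screen, cut at about 30% in these data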;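 further: 0% = wild-type ABHD4 with DMSO and 100% = catalytically dead S159A mutant with DMSO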); details: purified mABHD4, FP-Rh probe fluorescence polarization; at 8.92 µM; stronger effect = higher value
[12] = biological target: Galanin receptor type 2 (Homo sapiens) (UniProt O43603); test: blockers of human galanin receptor 2 – cell-based, confirmation (AID 866; in the data active means inhibition above about 27%;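 further: cells stimulated with galanin at about its EC80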); details: GALR2-expressing cells, antagonist mode, at 4 µM, stronger effect = higher value
[13] = nonspecific BLA reporter inhibition – CHO NFAT-bla cells, FRET readout, counter-screen for GALR2 antagonist project, confirmation (AID 867;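 active means inhibition above the mean inhibition across tested compounds plus 3 SD, cut at about 27% in these data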;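 further: 0% = 500 nM thapsigargin stimulated wells and 100% = unstimulated BSA only wells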); details: beta-lactamase FRET, thapsigargin-stimulated, at 4.2 µM, stronger effect = higher value
[14] = system: TLR4-MyD88 interaction (human), BLA complementation; test: disruptors of TLR4 binding to MyD88 – cell-based, HeLa CL3-4, BLA complementation, FRET ratio, confirmation (AID 941;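 active means mean inhibition across three repeat runs above about 25% carried over from the earlier screen, limit read from the data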;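 further: plate controls were DMSO only for no effect and clavulanic acid blocking BLA at full dose for full effect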); details: CCF4 FRET ratio, at 8.4 µM, stronger effect = higher value
[15] = BLA reporter interference in HeLa cells – cell-based, full-length BLA, CCF4 FRET ratio, artefact control for TLR4-MyD88 binding inhibitor project, confirmation (AID 1237;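 active means mean inhibition over three repeats above about 26% taken from the earlier screen, limit read from the data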;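 further: HeLa cells stably expressing beta-lactamase reporter as counterscreen for TLR4-MyD88 inhibitors; 0% = DMSO and 100% = clavulanic acid full inhibition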); details: at 8.4 µM, stronger effect = higher value
[16] = biological target: Toll-like receptor 9 (Homo sapiens) (UniProt Q9NR96); test: disruptors of TLR9 binding to MyD88 – cell-based, CHO, BLA complementation, fluorescence, triplicate, confirmation (AID 540250;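 active means mean inhibition across three repeats above about 21% taken from the earlier screen, limit read from the data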;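 further: blue over green emission ratio reports constitutive TLR9 MyD88 association via BLA complementation; 0% = DMSO vehicle wells and 100% = clavulanate BLA inhibitor wells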); details: CCF4 FRET ratio, at 4.98 µM, stronger effect = higher value
[17] = BLA reporter readout interference – cell-based, fluorescence, artefact control for TLR9-MyD88 binding inhibitor project (AID 540251;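 active means mean inhibition above a 50% cutoff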;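 further: counterscreen of TLR9-MyD88 hits on CMV-driven BLA in CHO-K1 cells; 0% = DMSO alone and 100% = clavulanate blocking BLA; higher means less blue over green ratio so more BLA blockade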); details: CHO-BLA cells, CCF4 FRET ratio, at 4.98 µM, stronger effect = higher value
[18] = CHO cell viability loss – luminescence, single concentration, cytotoxicity control for TLR9-MyD88 binding inhibitor project (AID 588336; in the data active means inhibition above about 11%); details: TLR9-MyD88 CHO cells cytotoxicity, at 4.98 µM, stronger effect = higher value
[19] = biological target: Receptor-interacting serine/threonine-protein kinase 2 (Homo sapiens) (UniProt O43353); test: inhibitors of RIPK2 association with NOD2 – fluorescence, CHO cells, BLA complementation, triplicate, confirmation (AID 624370;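 active means mean inhibition across replicates above a set limit taken from the earlier primary screen, cut at about 21% in these data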;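 further: 0% = DMSO-only wells and the high end = clavulanate BLA-blocked wells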); details: CCF4 FRET, at 4.98 µM, stronger effect = higher value
[20] = BLA reporter readout interference – cell-based, CHO-K1 CMV-bla, CCF4 FRET, fluorescence, artefact control for NOD2-RIPK2 interaction inhibitor project, confirmation (AID 624371;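 active means mean inhibition above the low-control mean inhibition plus three low-control SD, cut at about 11% in these data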;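 further: 0% = DMSO only wells and 100% = clavulanate high control wells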); details: CCF4 FRET ratio, counterscreen, at 4.98 µM, stronger effect = higher value
[21] = blockers of IL-6 STAT3 signaling – U3A cells, luciferase, luminescence, confirmation (AID 1265;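 active means inhibition above the hit cutoff computed for the primary STAT3 screen, cut at about 44% in these data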;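 further: 0% = IL-6 plus DMSO and 100% = IL-6 plus nifuroxazide control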); details: IL-6 STAT3 luciferase reporter, at 5.7 µM, stronger effect = higher value, cell line lacks STAT1
[22] = inhibition of TNF-alpha-driven NF-kB transcription – cell-based, HEK293T, luciferase, TNF-alpha stimulus, counter-screen for STAT3 inhibitor project, confirmation (AID 1308;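 active means inhibition above the mean of solvent-only control wells plus 3 SD, cutoff set per campaign, cut at about 13% in these data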;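 further: 0% = TNF-alpha with DMSO and 100% = TNF-alpha with MG high control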); details: HEK293T NF-kB luciferase reporter, TNF-alpha induced; at 5.7 µM; stronger effect = higher value
[23] = inhibition of STAT1-driven transcription – cell-based, NIH 3T3, luciferase luminescence, IFN-gamma, counter-screen for STAT3 inhibitor project, confirmation (AID 1317;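 active means inhibition above the mean plus 3 SD of solvent-only control wells, limit set per screening run, cut at about 16% in these data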;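 further: 0% = DMSO with IFN-gamma and 100% = nifuroxazide control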); details: NIH 3T3 STAT1-luciferase reporter, IFN-gamma induced, at 5.7 µM, stronger effect = higher value
[24] = suppression of KLF5 promoter-driven luciferase – DLD-1 cells, luminescence, confirmation (AID 1834;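 active means inhibition above a set limit taken from the earlier primary screen, cut at about 63% in these data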;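 further: 0% = DMSO wells and 100% = LY294002 at 200 µM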); details: DLD-1 KLF5 promoter firefly luciferase reporter, at 4 µM, stronger effect = higher value
[25] = IEC-6 intestinal cell killing – luminescence, triplicate, cytotoxicity control for KLF5 inhibitor project (AID 1905; in the data active means inhibition above about 23%;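 further: cells exposed to compounds for 48 hours before viability read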); details: IEC-6 rat intestinal cells, viability luminescence; at 4 µM; stronger effect = higher value
[26] = biological target: Nuclear receptor coactivator 3 (Homo sapiens) (UniProt Q9Y6Q9); test: NCOA3 GAL4-fusion reporter inhibition – cell-based, luminescence, quadruplicate, confirmation (AID 588792;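 active means mean inhibition over 43.08%, the solvent-only control mean plus 3 SD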;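 further: 0% = DMSO treated cells and 100% = gossypol at 36 µM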); details: HEK293 GAL4-SRC3 luciferase reporter, at 3.6 µM, stronger effect = higher value
[27] = system: transactivating tegument protein VP16 (Human herpesvirus 1), Gal4-VP16 luciferase reporter; test: repression of VP16-driven luciferase reporter – cell-based, luminescence, high throughput, counter-screen for SRC3 inhibitor project (AID 588794; in the data active means inhibition above about 30%); details: mammalian cells, at 3.6 µM, stronger effect = higher value
[28] = biological target: Nuclear receptor coactivator 1 (Homo sapiens) (UniProt Q15788); test: NCOA1 GAL4-fusion reporter inhibition – cell-based, luminescence, quadruplicate, confirmation (AID 588820;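 active means mean inhibition above 46.68%, the untreated control wells mean plus 3 SD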;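 further: 0% = DMSO wells and 100% = gossypol 36 µM treated wells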); details: HEK293 GAL4-SRC1 luciferase reporter, at 3.6 µM, stronger effect = higher value
[29] = repression of VP16-driven luciferase reporter – cell-based, luminescence, high throughput, counter-screen for SRC1 inhibitor project (AID 588824; in the data active means inhibition above about 25%); details: cell-based VP16 transactivation luciferase luminescence; at 3.6 µM; stronger effect = higher value
[30] = biological target: Photoreceptor-specific nuclear receptor (Homo sapiens) (UniProt Q9Y5X4); test: retest of NR2E3-NCOR disrupting agonists – cell-based, luminescence, CHO-S two-hybrid, confirmation (AID 624378;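 active means average inhibition above a cutoff equal to the mean inhibition of all tested compounds plus one SD, cut at about 70% in these data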;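 further: 0% = DMSO in NR2E3 cells and 100% = DMSO in cells lacking NR2E3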); details: CHO-S mammalian two-hybrid NR2E3-NCOR, luciferase luminescence; at 3.98 µM; stronger effect = higher value
[31] = nonselective effects on VP16 transactivation – cell-based, luminescence, CHO-S, high throughput, counter-screen for NR2E3 agonist project, confirmation (AID 624379;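 active means mean inhibition above a cutoff equal to the average over all tested compounds plus one standard deviation, cut at about 70% in these data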;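 further: 0% = DMSO with VP16-transfected cells and 100% = DMSO with cells lacking VP16; higher means less reporter light so more repression of VP16 activity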); details: CHO-S GAL4-VP16 luciferase reporter, at 3.98 µM, stronger effect = higher value
[32] = StAR promoter reporter inhibitors, counter-screen for LRH-1 inverse agonist project, cell-based, luminescence, high throughput (AID 651611; in the data active means inhibition above about 28%); details: StAR promoter luciferase reporter counterscreen, at 3.6 µM, stronger effect = higher value
[33] = biological target: Nuclear receptor subfamily 5 group A member 2 (Homo sapiens) (UniProt O00482); test: NR5A2 activity suppression in reporter cells – cell-based, luminescence, confirmation (AID 651613; in the data active means inhibition above about 42%;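 further: HEK293T cells co-transfected with LRH-1 and StAR promoter luciferase reporter; 0% = vehicle wells and 100% = parental cells lacking receptor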); details: cell-based LRH-1 luciferase reporter, inverse agonism; at 3.6 µM; stronger effect = higher value
[34] = biological target: Steroidogenic factor 1 (Homo sapiens) (UniProt Q13285); test: inverse agonism at SF1 nuclear receptor – cell-based, luminescence, high throughput, counter-screen for LRH-1 inverse agonist project (AID 651614; in the data active means inhibition above about 44%;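 further: cells cotransfected with StAR promoter reporter and SF1 expression vector; 0% = vehicle on cells with receptor and 100% = vehicle on cells lacking receptor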); details: cell-based SF1 luciferase reporter, at 3.6 µM, stronger effect = higher value
[35] = compounds suppressing VP16-driven luciferase signal – cell-based, luminescence, high throughput, counter-screen for LRH-1 inverse agonist project (AID 651615; in the data active means inhibition above about 33%); details: Gal4-VP16 luciferase reporter cells, at 3.6 µM, stronger effect = higher value
[36] = VP16-driven transactivation reporter suppression – cell-based, luminescence, HEK293, counter-screen for COUP-TFII antagonist project (AID 687007; in the data active means inhibition above about 13%); details: HEK293 Gal4-VP16 luciferase reporter, at 8.5 µM, stronger effect = higher value
[37] = biological target: COUP transcription factor 2 (Homo sapiens) (UniProt P24468); test: retest of COUP-TFII reporter suppressors – cell-based, luciferase reporter, HEK293, triplicate, confirmation (AID 687008;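 active means mean inhibition over three repeats above a set limit taken from the earlier primary screen, cut at about 38% in these data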;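 further: 100% = cells given the luciferase reporter alone without the COUP-TF2 vector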); details: HEK293 NGFI-A luciferase reporter, luminescence; at 8.5 µM; stronger effect = higher value
[38] = potentiators of IFN-gamma STAT1 reporter activity – cell-based, HTS, luciferase reporter, confirmation (AID 1262;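 active means activation above a set limit carried over from the earlier primary STAT1 screen, cut at about 140% in these data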;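 further: simple ratio to median IFN-gamma plus DMSO wells so 0% means no light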); details: NIH 3T3 STAT1-luciferase reporter, IFN-gamma potentiation, luminescence; at 5.7 µM; stronger effect = higher value; 100% = IFN-gamma EC80 alone, no compound
[39] = enhancement of NF-kB transcriptional signalling – cell-based, HEK293T, luciferase luminescence, TNF-alpha, counter-screen for STAT1 activator project (AID 1306;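 active means activation above the mean of solvent-only control wells plus 3 SD, set per campaign, cut at about 130% in these data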;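 further: TNF-alpha given at a submaximal dose yielding about 80% of full reporter signal; values are well signal over median control so 100% means no change and 0% no light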); details: HEK293T NF-kB luciferase reporter, TNF-alpha stimulated, at 5.7 µM, stronger effect = higher value, 100% = TNF-alpha with vehicle only
[40] = biological target: Signal transducer and activator of transcription 3 (Homo sapiens) (UniProt P40763); test: enhancers of IL-6 STAT3 transcription – U3A cells, luciferase, luminescence, counter-screen for STAT1 activator project, confirmation (AID 1316;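 active means activation above the solvent-only control well mean plus 3 SD, set per plate batch, cut at about 110% in these data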;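 further: 0% = no luminescence and 100% = median IL-6 plus DMSO wells; higher means more STAT3 reporter activation so hits are non-selective activators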); details: U3A cells STAT3-luciferase reporter, IL-6, luminescence; at 5.7 µM; stronger effect = higher value; 100 = IL-6 alone, no compound effect; cells lack STAT1
[41] = biological target: Sphingosine 1-phosphate receptor 4 (Homo sapiens) (UniProt O95977); test: blockers of human S1P4 signalling – cell-based, confirmation (AID 1524; in the data active means inhibition above about 30%); details: S1P4-expressing cell line, antagonist mode, reporter read-out; at 4.98 µM; stronger effect = higher value
[42] = biological target: Sphingosine 1-phosphate receptor 1 (Homo sapiens) (UniProt P21453); test: blockade of human S1P1 receptor – cell-based, counter-screen for S1P4 antagonist project (AID 1564; in the data active means inhibition above about 40%;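 further: receptor stimulated with S1P near its EC80; 0% = agonist stimulated wells and 100% = vehicle only wells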); details: cell-based S1P1 antagonist counterscreen, at 4.98 µM, stronger effect = higher value
Chain of Sphingosine 1-phosphate receptor 1 (Homo sapiens) (P21453 whole entry, looked up): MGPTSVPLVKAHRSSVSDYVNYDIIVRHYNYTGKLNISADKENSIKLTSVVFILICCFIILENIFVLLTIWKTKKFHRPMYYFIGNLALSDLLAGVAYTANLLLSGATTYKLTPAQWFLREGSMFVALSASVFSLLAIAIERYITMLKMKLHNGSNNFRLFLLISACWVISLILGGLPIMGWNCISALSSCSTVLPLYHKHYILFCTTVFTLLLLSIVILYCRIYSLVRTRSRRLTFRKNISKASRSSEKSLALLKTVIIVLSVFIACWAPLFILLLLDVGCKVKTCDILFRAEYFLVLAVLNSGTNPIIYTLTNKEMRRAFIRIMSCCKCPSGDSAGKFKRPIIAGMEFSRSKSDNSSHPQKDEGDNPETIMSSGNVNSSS

Chain of Nuclear receptor coactivator 1 (Homo sapiens) (Q15788 whole entry, looked up, the tested form may be a part): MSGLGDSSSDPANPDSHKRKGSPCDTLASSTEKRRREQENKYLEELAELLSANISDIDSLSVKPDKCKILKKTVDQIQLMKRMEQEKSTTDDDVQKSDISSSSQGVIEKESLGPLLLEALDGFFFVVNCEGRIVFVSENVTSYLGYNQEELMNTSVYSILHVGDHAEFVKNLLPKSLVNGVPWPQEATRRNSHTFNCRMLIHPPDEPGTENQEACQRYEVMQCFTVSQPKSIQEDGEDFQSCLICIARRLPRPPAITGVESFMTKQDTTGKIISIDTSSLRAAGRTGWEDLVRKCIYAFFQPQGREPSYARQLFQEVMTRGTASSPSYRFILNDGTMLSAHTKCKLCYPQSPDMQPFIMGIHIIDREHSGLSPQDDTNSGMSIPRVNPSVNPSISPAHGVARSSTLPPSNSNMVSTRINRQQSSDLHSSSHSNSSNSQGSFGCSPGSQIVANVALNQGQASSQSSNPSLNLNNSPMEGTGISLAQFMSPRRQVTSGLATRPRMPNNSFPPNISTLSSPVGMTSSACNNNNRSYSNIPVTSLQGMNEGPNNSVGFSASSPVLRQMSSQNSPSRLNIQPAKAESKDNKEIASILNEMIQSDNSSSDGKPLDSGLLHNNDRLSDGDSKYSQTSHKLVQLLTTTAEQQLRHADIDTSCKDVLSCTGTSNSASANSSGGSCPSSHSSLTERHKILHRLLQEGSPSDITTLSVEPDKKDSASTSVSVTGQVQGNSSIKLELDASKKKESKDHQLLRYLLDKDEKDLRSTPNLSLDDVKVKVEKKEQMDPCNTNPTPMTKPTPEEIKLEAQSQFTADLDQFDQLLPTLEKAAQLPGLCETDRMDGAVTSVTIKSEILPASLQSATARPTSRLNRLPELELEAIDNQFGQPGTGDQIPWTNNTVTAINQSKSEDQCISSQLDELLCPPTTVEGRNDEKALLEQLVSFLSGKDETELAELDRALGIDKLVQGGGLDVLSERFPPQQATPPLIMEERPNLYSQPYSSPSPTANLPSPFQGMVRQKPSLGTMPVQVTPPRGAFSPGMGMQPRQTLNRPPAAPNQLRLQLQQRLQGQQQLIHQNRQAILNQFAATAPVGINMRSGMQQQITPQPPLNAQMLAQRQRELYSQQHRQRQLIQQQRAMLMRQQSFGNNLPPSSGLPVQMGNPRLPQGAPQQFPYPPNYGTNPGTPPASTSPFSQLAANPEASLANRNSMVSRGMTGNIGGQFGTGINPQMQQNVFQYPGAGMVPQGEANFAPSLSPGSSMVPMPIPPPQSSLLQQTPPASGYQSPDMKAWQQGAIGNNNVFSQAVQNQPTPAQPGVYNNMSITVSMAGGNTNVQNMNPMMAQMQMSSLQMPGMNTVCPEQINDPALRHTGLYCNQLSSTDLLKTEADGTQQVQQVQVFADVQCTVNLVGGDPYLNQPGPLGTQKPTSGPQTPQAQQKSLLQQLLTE
Chain of Toll-like receptor 9 (Homo sapiens) (Q9NR96 whole entry, looked up): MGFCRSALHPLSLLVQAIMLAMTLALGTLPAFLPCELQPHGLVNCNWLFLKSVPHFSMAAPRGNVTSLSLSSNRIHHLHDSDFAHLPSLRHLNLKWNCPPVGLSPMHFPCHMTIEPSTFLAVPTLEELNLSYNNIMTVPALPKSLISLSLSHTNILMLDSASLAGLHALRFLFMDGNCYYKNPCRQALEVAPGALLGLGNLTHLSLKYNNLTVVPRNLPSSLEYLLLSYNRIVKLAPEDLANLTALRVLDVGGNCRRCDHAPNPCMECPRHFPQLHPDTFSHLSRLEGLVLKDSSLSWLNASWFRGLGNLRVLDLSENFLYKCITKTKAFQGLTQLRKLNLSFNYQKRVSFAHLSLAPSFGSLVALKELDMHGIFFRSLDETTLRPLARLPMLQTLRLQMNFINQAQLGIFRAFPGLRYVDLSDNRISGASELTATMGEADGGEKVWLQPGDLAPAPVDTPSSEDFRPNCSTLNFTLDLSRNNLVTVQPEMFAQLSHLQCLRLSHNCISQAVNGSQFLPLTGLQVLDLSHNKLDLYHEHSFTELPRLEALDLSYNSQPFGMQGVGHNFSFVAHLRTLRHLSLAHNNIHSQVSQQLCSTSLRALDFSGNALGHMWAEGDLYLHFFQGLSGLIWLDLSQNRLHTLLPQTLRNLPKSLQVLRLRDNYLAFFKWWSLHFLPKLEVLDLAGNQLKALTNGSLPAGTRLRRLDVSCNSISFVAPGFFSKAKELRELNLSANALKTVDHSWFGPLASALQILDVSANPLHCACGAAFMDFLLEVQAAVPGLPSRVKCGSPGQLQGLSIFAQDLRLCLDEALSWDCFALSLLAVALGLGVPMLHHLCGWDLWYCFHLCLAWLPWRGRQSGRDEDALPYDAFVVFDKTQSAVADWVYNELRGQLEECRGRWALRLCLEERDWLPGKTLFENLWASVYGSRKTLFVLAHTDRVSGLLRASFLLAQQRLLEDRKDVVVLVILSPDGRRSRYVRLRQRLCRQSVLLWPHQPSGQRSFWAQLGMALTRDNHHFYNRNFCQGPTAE
Chain of Nuclear receptor subfamily 5 group A member 2 (Homo sapiens) (O00482 whole entry, looked up): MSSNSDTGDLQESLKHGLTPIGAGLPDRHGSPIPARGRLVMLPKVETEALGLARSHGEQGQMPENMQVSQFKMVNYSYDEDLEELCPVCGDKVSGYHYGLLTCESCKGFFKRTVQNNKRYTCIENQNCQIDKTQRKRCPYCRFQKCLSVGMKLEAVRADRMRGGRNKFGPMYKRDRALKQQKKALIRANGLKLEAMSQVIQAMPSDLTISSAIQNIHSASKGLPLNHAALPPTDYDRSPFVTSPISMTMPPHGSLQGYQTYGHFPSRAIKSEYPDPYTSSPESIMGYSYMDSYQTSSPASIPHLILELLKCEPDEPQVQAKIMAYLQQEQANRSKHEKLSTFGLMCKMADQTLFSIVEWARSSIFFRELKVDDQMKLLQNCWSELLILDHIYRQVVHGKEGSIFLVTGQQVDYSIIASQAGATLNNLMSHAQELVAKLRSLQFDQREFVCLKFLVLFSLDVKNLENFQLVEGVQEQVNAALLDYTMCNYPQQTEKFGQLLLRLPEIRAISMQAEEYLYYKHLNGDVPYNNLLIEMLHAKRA
Chain of Photoreceptor-specific nuclear receptor (Homo sapiens) (Q9Y5X4 whole entry, looked up): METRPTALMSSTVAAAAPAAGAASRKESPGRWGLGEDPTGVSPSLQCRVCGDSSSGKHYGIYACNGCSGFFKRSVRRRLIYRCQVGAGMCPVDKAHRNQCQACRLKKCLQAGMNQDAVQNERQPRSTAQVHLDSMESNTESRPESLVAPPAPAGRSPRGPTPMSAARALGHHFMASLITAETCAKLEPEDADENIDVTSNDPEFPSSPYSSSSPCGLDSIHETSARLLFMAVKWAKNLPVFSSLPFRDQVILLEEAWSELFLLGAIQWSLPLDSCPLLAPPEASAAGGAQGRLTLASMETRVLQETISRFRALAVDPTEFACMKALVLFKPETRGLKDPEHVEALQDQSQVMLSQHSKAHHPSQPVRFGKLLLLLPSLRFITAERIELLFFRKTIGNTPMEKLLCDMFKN
Chain of Galanin receptor type 2 (Homo sapiens) (O43603 whole entry, looked up): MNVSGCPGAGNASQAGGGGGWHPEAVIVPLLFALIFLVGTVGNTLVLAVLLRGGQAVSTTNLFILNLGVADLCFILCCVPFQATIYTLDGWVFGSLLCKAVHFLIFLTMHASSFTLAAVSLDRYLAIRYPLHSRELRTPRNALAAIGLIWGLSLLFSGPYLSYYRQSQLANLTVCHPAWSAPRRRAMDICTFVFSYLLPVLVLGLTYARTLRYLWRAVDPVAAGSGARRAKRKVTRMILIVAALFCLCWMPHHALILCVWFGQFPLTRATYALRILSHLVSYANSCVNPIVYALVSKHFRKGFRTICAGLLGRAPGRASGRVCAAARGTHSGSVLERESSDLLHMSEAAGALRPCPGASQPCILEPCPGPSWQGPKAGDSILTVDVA
Chain of Receptor-interacting serine/threonine-protein kinase 2 (Homo sapiens) (O43353 whole entry, looked up): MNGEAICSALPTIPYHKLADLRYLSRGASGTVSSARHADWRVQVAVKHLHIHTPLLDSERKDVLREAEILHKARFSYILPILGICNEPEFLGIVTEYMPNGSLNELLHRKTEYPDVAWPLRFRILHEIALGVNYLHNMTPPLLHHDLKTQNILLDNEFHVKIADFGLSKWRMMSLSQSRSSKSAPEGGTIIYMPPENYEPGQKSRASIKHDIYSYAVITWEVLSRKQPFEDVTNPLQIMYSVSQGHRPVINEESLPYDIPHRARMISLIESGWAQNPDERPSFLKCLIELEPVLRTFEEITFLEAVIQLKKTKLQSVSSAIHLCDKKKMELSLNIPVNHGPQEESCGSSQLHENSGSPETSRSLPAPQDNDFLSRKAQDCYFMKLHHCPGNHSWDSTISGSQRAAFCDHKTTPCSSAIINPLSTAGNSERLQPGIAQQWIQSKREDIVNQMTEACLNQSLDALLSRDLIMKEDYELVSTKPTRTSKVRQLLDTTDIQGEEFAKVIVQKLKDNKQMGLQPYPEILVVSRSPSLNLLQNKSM

C=CC1=C(C(=O)O)N2C(=O)[C@@H](NC(=O)/C(=N\OCC(=O)O)c3csc(N)n3)[C@H]2SC1
active: inhibition [1] 103% | inhibition [2] 103% | inhibition [3] 104% | inhibition [4] 102% | inhibition [5] 104% | inhibition [6] 104% | activation [7] 85.5% | inhibition [9] 62.9%
inactive: inhibition [8] -430%

NNc1cccc(C=Cc2ccccc2)cc1=O
active: inhibition [10] 47.8% | activation [7] 13.3% | inhibition [9] 33.8%
inactive: inhibition [8] -47.7%

Cc1cc(C(=O)N/N=C/c2ccc(O)c([N+](=O)[O-])c2)c(C)n1-c1ccc(F)cc1
active: inhibition [10] 120% | inhibition [11] 74% | activation [7] 14.2% | inhibition [9] 17.8%
inactive: inhibition [8] -71.4%

COc1ccccc1N1N=C(c2cccs2)CC1c1ccccc1 (stereo not given)
inactive: inhibition [17] 43.5% | inhibition [18] 2.88%
active: inhibition [12] 27.9% | inhibition [13] 39.8% | inhibition [14] 36% | inhibition [15] 70% | inhibition [16] 32.9% | inhibition [19] 51.8% | inhibition [20] 65.6%

Cn1ccc(=Nc2ccc(NC(=O)c3ccc(N=c4ccn(C)c5ccc([N+](=O)[O-])cc45)cc3)cc2)cc1
inactive: inhibition [5] -7.32% | activation [7] -0.71% | inhibition [8] 2.56%
active: inhibition [1] 99.9% | inhibition [2] 101% | inhibition [3] 101% | inhibition [4] 101% | inhibition [6] 102% | inhibition [9] 21%

CCCCCCCCn1c2c(c(=N)c3c1CCC3)CCCC2
inactive: inhibition [14] 23.3%
active: inhibition [15] 27.8% | inhibition [21] 86.6% | inhibition [22] 43.9% | inhibition [23] 28.9% | inhibition [24] 115% | inhibition [25] 23.5% | inhibition [26] 85.1% | inhibition [27] 87.4% | inhibition [28] 66.6% | inhibition [29] 87.6% | inhibition [30] 99.3% | inhibition [31] 91.4% | inhibition [32] 78.1% | inhibition [33] 110% | inhibition [34] 96.5% | inhibition [35] 96.8% | inhibition [36] 32.1% | inhibition [37] 87.4%

COc1ccc(/C=N/Nc2nc3ccccc3c(=O)[nH]2)cc1
active: activation (% of control) [38] 169%
inactive: activation (% of control) [39] 119% | activation (% of control) [40] 102%

CC1CN/C(=C\C(=O)c2ccc(Br)cc2)C(=O)N1 (stereo not given)
inactive: activation (% of control) [39] 117% | activation (% of control) [40] 87.3%
active: activation (% of control) [38] 250%

COc1ccc(NC(=O)/C(Cl)=C(/Cl)S(=O)Cc2ccc(C)cc2)cn1 (stereo not given)
active: inhibition [41] 121% | inhibition [42] 117% | inhibition [24] 109% | inhibition [25] 87%
